According to the supplement of paper PMC7411640:
Counter-ions that a name gives are not always drawn.

Tested on: MDA-MB-468
Assay: phospho-S6 immunofluorescence (DAPI-normalised), per-plate z-score; higher = higher phospho-S6 signal (less pathway suppression)
Details: co-treatment: GDC0941 450 nM; 24 h
Procedure: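 GPCR-targeted compound library (MedChemExpress HY-L006) tested on MDA-MB-468 PTEN-null TNBC cells in 384-well plates at 0.1, 1 or 10 uM, combined with vehicle, GDC0941 450 nM or lapatinib 1 uM, for 24 h. Phospho-S6 (S240/244) immunofluorescence normalised to DAPI and expressed as a per-plate z-score; values are the mean of biological triplicates.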

Row | Compound | phospho-S6 immunofluorescence (z-score)
1 | CCOCCn1c(C2CCN(CCc3ccc(C(C)(C)C(=O)O)cc3)CC2)nc2ccccc21 [Bilastine] (compound 10 µM) | 0.51
2 | COc1ccccc1Oc1c(NS(=O)(=O)c2ccc(C(C)(C)C)cc2)nc(-c2ncccn2)nc1OCCO [Bosentan] (compound 10 µM) | 0.53
3 | CC(C)C(=O)OCC(=O)[C@@]12O[C@H](C3CCCCC3)O[C@@H]1C[C@H]1[C@@H]3CCC4=CC(=O)C=C[C@]4(C)[C@H]3[C@@H](O)C[C@@]12C [Ciclesonide] (compound 10 µM) | -3.85
4 | CN1CCN(C2=Nc3ccccc3Oc3ccc(Cl)cc32)CC1 [Loxapine (succinate)] (compound 10 µM) | 0.7
5 | Cc1noc(-c2ccc(-c3ccc(CC(=O)O)cc3)cc2)c1NC(=O)O[C@H](C)c1ccccc1 [AM095 (free acid)] (compound 10 µM) | 1.08
6 | CCc1nc2c(C)nc(C)cc2n1-c1ccc(CCNC(=O)NS(=O)(=O)c2ccc(C)cc2)cc1 [Grapiprant] (compound 10 µM) | -0.05
7 | CCOC(=O)N1CCC(=C2c3ccc(Cl)cc3CCc3cccnc32)CC1 [Loratadine] (compound 10 µM) | -1.77
8 | COc1cc2nc(N3CCN(C(=O)C4CCCO4)CC3)nc(N)c2cc1OC (stereo not given) [Terazosin (hydrochloride dihydrate)] (compound 10 µM) | 0.82
9 | CC[C@H](C)[C@@H]1NC(=O)[C@H](Cc2ccc(O)cc2)NC(=O)[C@@H](N)CSSC[C@@H](C(=O)N2CCC[C@H]2C(=O)N[C@@H](CC(C)C)C(=O)NCC(N)=O)NC(=O)[C@H](CC(N)=O)NC(=O)[C@H](CCC(N)=O)NC1=O [Oxytocin (acetate)] (compound 10 µM) | -0.77
10 | O=C(O)Cn1c2c(c3cc(F)ccc31)CN(C(=O)c1cccc3ccccc13)CC2 [Setipiprant] (compound 10 µM) | 0.42
11 | OC[C@H]1O[C@@H](n2cnc3c(N[C@@H]4CCc5ccccc54)ncnc32)[C@H](O)[C@@H]1O (compound 10 µM) | 1.19
12 | C[C@H](CCC(=O)O)[C@H]1CC[C@H]2[C@@H]3CC[C@@H]4C[C@H](O)CC[C@]4(C)[C@H]3C[C@H](O)[C@]12C [Deoxycholic acid] (compound 10 µM) | 0.02
13 | CN1[C@@H]2CC[C@H]1C[C@@H](OC(=O)c1c[nH]c3ccccc13)C2 [Tropisetron (Hydrochloride)] (compound 10 µM) | 0.95
14 | O=C(COc1ccc(C(=O)c2ccccc2)cc1)NC1CCN(Cc2ccccc2)CC1 [AdipoRon] (compound 10 µM) | -4.84
15 | Cc1cc2c(cc1CC(=O)c1sccc1S(=O)(=O)Nc1onc(C)c1Cl)OCO2 [Sitaxsentan (sodium)] (compound 10 µM) | 0.35
16 | CCCN(CCN1CCN(c2ccccc2OC)CC1)C1CCc2ncsc2C1 (stereo not given) [ST-836 (hydrochloride)] (compound 10 µM) | 0.29
17 | Cc1c(Cc2ccc3ccccc3n2)c2cc(F)ccc2n1CC(=O)O (compound 10 µM) | 0
18 | Cc1cc(C)nc(NS(=O)(=O)c2ccc(NC(=S)NC(=O)COc3ccc(Br)cc3Cl)cc2)n1 (compound 10 µM) | 0.46
19 | N=C(N)NCCC[C@@H](NC(=O)[C@@H]1CCCN1C(=O)[C@@H]1CSSCCC(=O)N[C@@H](Cc2ccc(O)cc2)C(=O)N[C@@H](Cc2ccccc2)C(=O)N[C@@H](CCC(N)=O)C(=O)N[C@@H](CC(N)=O)C(=O)N1)C(=O)NCC(N)=O [Desmopressin (Acetate)] (compound 10 µM) | 0.16
20 | c1ccc2c(c1)N=C(N1CCNCC1)c1ccccc1N2 [DREADD agonist 21] (compound 10 µM) | -0.11
21 | N[C@@H](Cc1ccc(O)c(O)c1)C(=O)O (compound 10 µM) | -0.94
22 | COc1ccc2ccc(=O)oc2c1CC=C(C)C [Osthole] (compound 10 µM) | 0.06
23 | CC(C)c1cc(-c2ccc(F)c3ccccc23)nc(N)n1 (compound 10 µM) | -1.03
24 | CC(C)(Cc1ccc2ccccc2c1)NC[C@@H](O)COc1cccc(Cl)c1C#N [NPS-2143 (hydrochloride)] (compound 10 µM) | -6
25 | COc1cc(N)c(Cl)cc1C(=O)NC1CCN(CCCOc2ccc(F)cc2)CC1OC (stereo not given) [Cisapride] (compound 10 µM) | -1.02
